In PubChem BioAssay (NCI) one finds growth data, which are given here for 8 molecules.

About 83,000 compounds went through this panel and 20% of them were active in at least one assay; those are over-represented in the sample as a whole.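 Cell lines were cultured in 96-well plates, exposed to a single compound concentration, and assessed for percent growth 48 hours later.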 A number with no mark means an inactive call. Calls of active or inactive are those of the source. Rule for the calls: active = growth percent below 10; inactive = the rest.

Common to all, as to assay: NCI-60 one-dose screen, 48 h (100 = growth as untreated, 0 = no growth, -100 = all killed)
Common to all, as to settings: 10 µM unless noted

Experiment [1] deals with DU-145 prostate.
For experiment [2], the system named is K-562 leukemia.
In experiment [3] the test system is MALME-3M melanoma.
Experiment [4] has as its system MDA-MB-231 breast.
Experiment [5] relates to RXF 393 renal.
The test system of experiment [6] is SF-268 CNS.
In experiment [7] the test system is SF-539 CNS.
Experiment [8] relates to UACC-257 melanoma.
Experiment [9] has as its system M14 melanoma.
Experiment [10] relates to HCT-15 colon.
The subject of experiment [11] is HT29 colon.
Experiment [12] concerns SNB-75 CNS.
In experiment [13] the test system is U251 CNS.
Experiment [14] has as its system PC-3 prostate.
Experiment [15] has as its system SK-MEL-5 melanoma.
Experiment [16] relates to UACC-62 melanoma.
For experiment [17], the system named is LOX IMVI melanoma.
Experiment [18] concerns SK-MEL-28 melanoma.
Experiment [19] has as its system SNB-19 CNS.

Take `Clc1ccc2c(c1)-c1ccccc1C1=NCCN12`: the growth in experiment [1] is 30.8%; in experiment [2], 9.07% (active); in [3] it was 11.5%; in experiment [4], 45.6%; in [5] it was 2.19% (active); in experiment [6] it was 41.1%. For the same molecule, the growth is 33.8% in experiment [7]; 14.2% in experiment [8]; 37.8% in experiment [9]; 20% in [10]; 4.08% (active) in [11]; 49.5% in experiment [12]. Also, the growth in experiment [13] was 25%; in experiment [14], 28.5%; in experiment [15], 19.9%; in experiment [16], 30.3%; in experiment [17] it was 11.7%; in experiment [18], 43.2%.

For the molecule `Cc1cc(NC(=O)C2c3ccccc3C(=O)N(CC(C)C)C2c2cccs2)no1` (stereo not drawn), the growth in [1] was -9.63% (active); in experiment [2], 3.46% (active); in experiment [3], -62.1% (active); in experiment [4], -14.2% (active); in [5], -88.3% (active); in experiment [6] it was 27.8%. Besides, the growth is 18.2% in [7]; -8.81% (active) in experiment [8]; 1% (active) in experiment [9]; 7.04% (active) in experiment [10]; -29.4% (active) in [11]; 61.4% in experiment [12]. Moreover, the growth was 81.9% in experiment [19]; 21.2% in [13]; 9.17% (active) in experiment [14]; 14.2% in experiment [15]; -84.5% (active) in experiment [16]; -85.3% (active) in experiment [17]. Further, the growth in [18] was -86.8% (active).

For `COc1ccc(/C=C/C(=O)c2ccc(NC(=O)CSc3nnc(-c4ccc(OC)cc4)n3-c3ccccc3)cc2)cc1`, the growth in experiment [1] was 104%; in experiment [2] it was 78.1%; in [3], 96.8%; in experiment [4] it was 90.9%; in experiment [5], 108%; in experiment [6], 101%. The growth in [7] was 100%; in experiment [8] it was 91.9%; in experiment [9], 92.7%; in [10], 96.4%; in experiment [11] it was 103%; in experiment [12], 91.7%. Besides, the growth was 94.1% in [19]; 87.1% in experiment [13]; 106% in experiment [14]; 95.1% in experiment [15]; 89.4% in [16]; 102% in experiment [17]. In addition, the growth in experiment [18] was 106%.

On to `CCN(CC)Cc1cc(Nc2nc(NC3CCC(N(C)C)CC3)c3ccccc3n2)ccc1OC` (stereo not drawn), for which the growth in experiment [1] was 98.8%; in experiment [2], 7.54% (active); in experiment [3], 69.1%; in [4], 39.8%; in experiment [5], 74.9%; in [6], 69.8%. Besides, the growth was 73.9% in experiment [7]; -32.6% (active) in experiment [8]; -10.2% (active) in experiment [9]; 94.7% in experiment [10]; 14.2% in experiment [11]; 72.3% in experiment [12]. In addition, the growth in experiment [19] was 89.4%; in experiment [13], 50.5%; in experiment [15], 45.7%; in experiment [16], 98.4%; in [17], 33.7%; in [18], 20.6%.

For `CN1CCN(Cc2ccc(NC(=O)c3cncc(C#Cc4ncc5ccccn45)c3)cc2C(F)(F)F)CC1`, the growth is -4.29% (active) in experiment [1]; 3.35% (active) in experiment [2]; -21.4% (active) in [3]; 15.4% in [4]; -10.1% (active) in experiment [5]; 15.4% in experiment [6]. The growth in experiment [7] is -79.6% (active); in experiment [8] it was 7.63% (active); in experiment [9], 5.5% (active); in [10] it was 19.2%; in experiment [11], 5.13% (active); in [12] it was 34.3%. For the same molecule, the growth is 39% in experiment [19]; -27.7% (active) in [13]; 21.9% in experiment [14]; 52.3% in experiment [15]; 51.7% in experiment [16]; 25.7% in [17]. The growth in experiment [18] was 8.57% (active).

`COc1ccc(-c2nn(-c3cccc(Cl)c3)cc2/C=C2\C(=N)N(c3ccccc3)N=C2N)cc1`: the growth in experiment [1] is 37.6%; in experiment [2], 1.77% (active); in experiment [3], 28.8%; in experiment [4], 59%; in experiment [5], 85%; in experiment [6], 47.8%. Also, the growth in [7] is -12.8% (active); in experiment [8] it was 58.4%; in experiment [9], 5.51% (active); in [10] it was 44.5%; in [11] it was 57.4%; in experiment [12], 81.6%. The growth was 66.3% in experiment [13]; 39.6% in experiment [14]; 34.8% in experiment [15]; -3.26% (active) in experiment [16]; 6.46% (active) in [17]; 32.8% in experiment [18].

With `FC(F)(F)C1=NNC(c2ccc3ccccc3c2)=NN1`, the growth in experiment [1] is 104%; in experiment [2], 95.2%; in experiment [3], 107%; in experiment [4], 81.9%; in [5], 123%; in experiment [6], 100%. Also, the growth in [7] was 93.9%; in experiment [8], 104%; in experiment [9] it was 98.3%; in experiment [10] it was 97.9%; in experiment [11], 107%; in experiment [12], 80.3%. Besides, the growth is 99.2% in experiment [13]; 109% in [14]; 97.8% in [15]; 101% in experiment [16]; 90.5% in experiment [17]; 112% in [18].

In the case of `C=C(CN1CC=CCC1)[C@@H]1CC[C@]2(C(=O)OC)CC[C@]3(C)[C@H](CC[C@@H]4[C@@]5(C)CC[C@H](OC(C)=O)C(C)(C)[C@@H]5CC[C@]43C)[C@@H]12`, the growth was 107% in experiment [1]; 57.9% in [2]; 92.9% in experiment [3]; 99.2% in [4]; 101% in experiment [5]; 92.5% in [6]. In addition, the growth was 93.3% in [7]; 91.9% in experiment [8]; 86.1% in [9]; 105% in experiment [10]; 75.3% in experiment [11]; 88.4% in [12]. Besides, the growth in experiment [19] is 86%; in experiment [13], 83.2%; in experiment [14] it was 61.4%; in experiment [15], 90.3%; in experiment [16] it was 80.7%; in [17], 99.7%. Also, in experiment [18], the growth was 94.9%.
